PubChem BioAssay (NCI)
“And” between values parts separate entries of the source, which are not always exact repeats. Identical values can stand only once. About 83,000 compounds went through this panel and 20% of them were active in at least one assay; those are over-represented in the sample as a whole.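 Percent growth is the endpoint: 0 to 100 indicates growth inhibition (40 means 60% inhibition), 0 means no net growth, and negative values indicate cell death.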 The source made the active and inactive calls. The calls were made as follows: active = growth percent below 10; inactive = the rest.

Columns and labels:
Experiment in all cases: NCI-60 one-dose screen, 48 h (100 = growth as untreated, 0 = no growth, -100 = all killed)
Conditions in all cases: 10 µM unless noted
[1] = tested on: HCT-15 colon
[2] = tested on: HT29 colon
[3] = tested on: SNB-75 CNS
[4] = tested on: SNB-19 CNS
[5] = tested on: U251 CNS
[6] = tested on: SK-MEL-5 melanoma
[7] = tested on: UACC-62 melanoma
[8] = tested on: LOX IMVI melanoma
[9] = tested on: SK-MEL-28 melanoma
[10] = tested on: PC-3 prostate

Question: For `C#CCOc1cccc(/C(N)=N/C(N)=N/c2nc3ccccc3s2)c1`, which growth [1] is on record?
Answer: 57.4% (inactive)

Question: And the growth [2]?
Answer: 108% (inactive)

Question: What about the growth [3] of the same compound?
Answer: 109% (inactive)

Question: And the growth [4]?
Answer: 95.5% (inactive)

Question: And the growth [5]?
Answer: 84.9% (inactive)

Question: What about the growth [6] of the same compound?
Answer: 95.3% (inactive)

Question: And the growth [7]?
Answer: 92.3% (inactive)

Question: And the growth [8]?
Answer: -1.89% (active)

Question: And the growth [9]?
Answer: 115% (inactive)

Question: With `Nn1c(=O)n(-c2cccc(C(F)(F)F)c2)c(=O)c2cc(-c3ccc(F)cc3F)ccc21` as the compound, how does the growth [1] read?
Answer: 10.6% (inactive)

Question: What about the growth [2] of the same compound?
Answer: 60.8% (inactive)

Question: And the growth [3]?
Answer: -16.5% (active)

Question: And the growth [4]?
Answer: 9.55% (active)

Question: And the growth [5]?
Answer: 5.07% (active)

Question: And the growth [10]?
Answer: -3.92% (active)

Question: What about the growth [6] of the same compound?
Answer: -51.6% (active)

Question: What about the growth [8] of the same compound?
Answer: 0.654% (active)

Question: What about the growth [9] of the same compound?
Answer: 28% (inactive)

Question: Which results are given for `CN1CCN(CCNc2nc(-c3cccc(NS(=O)(=O)c4cccc5c(N(C)C)cccc45)c3)cs2)CC1`?
Answer: growth [1]: 18.5% (inactive); growth [2]: 71.6% (inactive); growth [3]: 73.8% (inactive); growth [4]: 75.5% (inactive); growth [5]: 65.9% (inactive); growth [6]: 12.2% (inactive); growth [7]: 65.7% (inactive); growth [8]: 38.1% (inactive); growth [9]: 40.2% (inactive)

Question: What does the source list for `Cc1ccc(-c2cc3nc(C(Cl)Cl)nc(-c4ccc(S(=O)(=O)N(C)C)cc4)n3n2)cc1`?
Answer: growth [1]: 74.9% (inactive); growth [2]: 66.5% (inactive); growth [3]: 108% (inactive); growth [4]: 89.4% (inactive); growth [5]: 83.8% (inactive); growth [6]: 91.5% (inactive); growth [7]: 88.9% (inactive); growth [8]: 45.7% (inactive); growth [9]: 99.5% (inactive)

Question: What does the source list for `CN(C)CCCOc1ccc(C(=C(c2ccccc2)C2CCCC2)c2ccc(OCCCN(C)C)cc2)cc1`?
Answer: growth [1]: -89.2% (active); growth [2]: -86.3% (active); growth [3]: -66.1% (active); growth [4]: -80.4% (active); growth [5]: -74.4% (active); growth [6]: -95.7% (active); growth [7]: -91.6% (active); growth [8]: -84.3% (active); growth [9]: -96.4% (active)

Question: With `COc1ccc(C(=NNS(=O)(=O)c2ccc(C)cc2)c2ccccc2)cc1OC` as the compound, how does the growth [1] read?
Answer: 96.6% (inactive)

Question: What about the growth [2] of the same compound?
Answer: 103% (inactive)

Question: What about the growth [3] of the same compound?
Answer: 90.4% (inactive)

Question: What about the growth [4] of the same compound?
Answer: 94.6% (inactive)

Question: And the growth [5]?
Answer: 96.1% (inactive)

Question: What about the growth [6] of the same compound?
Answer: 97.6% (inactive)

Question: What about the growth [7] of the same compound?
Answer: 70.3% (inactive)

Question: What about the growth [8] of the same compound?
Answer: 106% (inactive)

Question: What about the growth [9] of the same compound?
Answer: 108% (inactive)

Question: Which growth [1] does the source give for `O=C(COc1ccc(/C=C2\C(=O)Nc3ccc(Cl)cc32)cc1)Nc1ccc(Cl)cc1` here?
Answer: 42.1% (inactive)

Question: What about the growth [2] of the same compound?
Answer: 55.8% (inactive)

Question: What about the growth [3] of the same compound?
Answer: 78.9% (inactive)

Question: What about the growth [4] of the same compound?
Answer: 78.2% (inactive)

Question: And the growth [5]?
Answer: 5.92% (active)

Question: And the growth [6]?
Answer: 78% (inactive)

Question: What about the growth [7] of the same compound?
Answer: 27.8% (inactive)

Question: And the growth [8]?
Answer: 1.2% (active)

Question: What about the growth [9] of the same compound?
Answer: 78.6% (inactive)

Question: `O=c1c2ccccc2cc2n1CCN=C2c1ccccc1` was tested. Which growth [1] did it give?
Answer: 96.6% (inactive)

Question: What about the growth [2] of the same compound?
Answer: 104% (inactive)

Question: And the growth [3]?
Answer: 94.9% (inactive)

Question: And the growth [4]?
Answer: 94.8% (inactive)

Question: And the growth [5]?
Answer: 97% (inactive)

Question: What about the growth [6] of the same compound?
Answer: 99.5% (inactive)

Question: What about the growth [7] of the same compound?
Answer: 96% (inactive)

Question: And the growth [8]?
Answer: 101% (inactive)

Question: And the growth [9]?
Answer: 112% (inactive)

Question: How did the growth [1] turn out when `CC1(C)CC[C@]2(C(=O)NCCCCCCN(CCCN)CCCN)CC[C@]3(C)C(=CC[C@@H]4[C@@]5(C)CC[C@H](O)C(C)(C)[C@@H]5CC[C@]43C)[C@@H]2C1` was run?
Answer: 105% (inactive)

Question: What about the growth [2] of the same compound?
Answer: 110% (inactive)

Question: And the growth [3]?
Answer: 95.5% (inactive)

Question: And the growth [4]?
Answer: 96.5% (inactive)

Question: What about the growth [5] of the same compound?
Answer: 94% (inactive)

Question: What about the growth [6] of the same compound?
Answer: 101% (inactive)

Question: And the growth [7]?
Answer: 88.1% (inactive)

Question: What about the growth [8] of the same compound?
Answer: 98.1% (inactive)

Question: What about the growth [9] of the same compound?
Answer: 107% (inactive)

Question: `CC(Nc1ncnc2ccc(-c3cnc4cnccn34)cc12)c1ccccc1` (stereo not given) was tested. Which growth [1] did it give?
Answer: 67.7% (inactive)

Question: What about the growth [2] of the same compound?
Answer: 71.1% (inactive)

Question: And the growth [3]?
Answer: 80.9% (inactive)

Question: And the growth [4]?
Answer: 56.8% (inactive)

Question: What about the growth [5] of the same compound?
Answer: 76.1% (inactive)

Question: What about the growth [10] of the same compound?
Answer: 63.8% (inactive)

Question: And the growth [6]?
Answer: 18.1% (inactive)

Question: And the growth [8]?
Answer: 58.1% (inactive)

Question: And the growth [9]?
Answer: 78.7% (inactive)

Question: Which growth [1] does the source give for `CCCNNC(=O)c1ccc(-c2ccc(NC(=O)CCCCCCC(=O)N[C@H](C(=O)N3C[C@H](O)C[C@H]3C(=O)N[C@@H](C)c3ccc(-c4scnc4C)cc3)C(C)(C)C)cc2)cc1` here?
Answer: 97.5% (inactive)

Question: And the growth [2]?
Answer: 5.44% (active)

Question: And the growth [4]?
Answer: 28.6% (inactive)

Question: What about the growth [5] of the same compound?
Answer: 17.1% (inactive)

Question: And the growth [10]?
Answer: 37.2% (inactive)

Question: What about the growth [6] of the same compound?
Answer: -0.921% (active)

Question: What about the growth [7] of the same compound?
Answer: -5.46% (active)

Question: And the growth [8]?
Answer: -41.8% (active)

Question: And the growth [9]?
Answer: 23.9% (inactive)

Question: What does the source list for `CS(=O)(=O)c1nccc(-c2c(-c3cccc(OCc4ccc(Cl)c(C(F)(F)F)c4)c3)nc3sccn23)n1`?
Answer: growth [1]: -30.7% (active); growth [2]: 95.8% (inactive); growth [4]: 58.6% (inactive); growth [5]: 98.3% (inactive); growth [10]: 86.5% (inactive); growth [6]: 97.2% (inactive); growth [7]: 87.5% (inactive); growth [8]: -75.9% (active); growth [9]: 50.5% (inactive)

Question: `C/C=C/CC(C)C(O)[C@H](NC(=O)[C@@H]1CCCN1C(=O)[C@](C)(CC)NC(=O)CCCCCCCCC)C(=O)N[C@@](C)(CC)C(=O)N[C@@H](CCC(N)=O)C(=O)N[C@H](CCC(N)=O)C(=O)NC(C)(C)C(=O)NC(C)(C)C(=O)N[C@@H](CCC(N)=O)C(=O)N[C@H](CC(C)C)C(=O)N[C@H](CO)CC(C)C` (stereo not given in full) was tested. Which growth [1] did it give?
Answer: 76.9% (inactive) and -9.08% (active)

Question: And the growth [2]?
Answer: 89.8% (inactive) and -25% (active)

Question: What about the growth [4] of the same compound?
Answer: 65.8% (inactive) and -98.1% (active)

Question: And the growth [5]?
Answer: 61.2% (inactive) and -77.9% (active)

Question: What about the growth [6] of the same compound?
Answer: 7.02% (active) and -81.2% (active)

Question: What about the growth [7] of the same compound?
Answer: 73.8% (inactive) and -86.4% (active)

Question: What about the growth [8] of the same compound?
Answer: 40.1% (inactive) and -86.6% (active)

Question: What about the growth [9] of the same compound?
Answer: -42.7% (active) and -100% (active)

Question: `C#CCOc1ccc(-c2csc(NC(=O)C=C)n2)cc1NS(=O)(=O)c1cccc2c(N(C)C)cccc12` was tested. Which growth [1] did it give?
Answer: -9.26% (active)

Question: And the growth [2]?
Answer: 12.6% (inactive)

Question: What about the growth [4] of the same compound?
Answer: 71.2% (inactive)

Question: And the growth [5]?
Answer: 47.7% (inactive)

Question: And the growth [10]?
Answer: 53.6% (inactive)

Question: And the growth [6]?
Answer: 63.6% (inactive)

Question: What about the growth [7] of the same compound?
Answer: 37.1% (inactive)

Question: What about the growth [8] of the same compound?
Answer: -91% (active)

Question: And the growth [9]?
Answer: 14.9% (inactive)
